Reference: PubChem BioAssay (Tox21)
Inconclusive results are not listed. Activity calls are given as the source filed them. Unless noted, calls come from the whole dose curve.

experiment: qHTS assay for small molecule agonists of the antioxidant response element (ARE) signaling pathway - cell viability counter screen (AID 743203); conditions: ARE-bla HepG2 viability, CellTiter-Glo luminescence, 16 h; series mostly up to 73.3 µM; viability change, negative = cytotoxic: at the top concentration; note: nearly all actives have a fitted effect of over 55% in size
How it was run: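 Parallel cytotoxicity read-out for the ARE-bla screen: HepG2 reporter cells, 16 hrs with compounds, then CellTiter-Glo luminescence.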
% is set by controls: 0 for no effect and ±100 for the full control effect; potency is the fitted concentration of half-maximal effect.

SMILES	viability change, negative = cytotoxic	Potency
O=C1OC(=O)c2cc(-c3ccc4c(c3)C(=O)OC4=O)ccc21	-19.3% (inactive)	
CN(C)CCOc1ccc(/C(=C(/CCCl)c2ccccc2)c2ccccc2)cc1		16.1 µM (active)
c1ccc2cc3c4ccccc4c4ccccc4c3cc2c1	-2.56% [at 94.8 µM] (inactive)	
Cc1ccc(Cl)c(N)c1Cl	-28.1% (inactive)	
CCCCCCCCCCCCCCCCC(C(=O)O)C(O)(CC(=O)O)C(=O)O (centres undefined)		21.1 µM (active)

experiment: qHTS assay for small molecule activators of the heat shock response signaling pathway - cell viability counter screen (AID 743209; active = well fitted cell-killing curve with a large enough effect in the repeat runs; note: nearly all actives have a fitted effect of over 50% in size); conditions: HSE-bla HeLa viability, CellTiter-Glo luminescence, 5 h; series mostly up to 62.6 µM; activity change, negative = cytotoxicity: at the top concentration
How it was run: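 To flag cytotoxic compounds, HSE-bla HeLa cells plated at 1500 cells/well were dosed for 5 h at 37 C, followed by the reporter FRET read and then CellTiter-Glo, with luminescence recorded 30 min after reagent addition.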

SMILES	activity change, negative = cytotoxicity	Potency
O=[N+]([O-])c1ccc(O)c2ncccc12	7.39% (inactive)	
CN(C)CCOc1ccc(/C(=C(/CCCl)c2ccccc2)c2ccccc2)cc1		28.9 µM (active)
Cc1ccc(Cl)c(N)c1Cl	-4.84% (inactive)	
CCCCCCCCCCCCCCCCC(C(=O)O)C(O)(CC(=O)O)C(=O)O (centres undefined)		29.8 µM (active)
